# Test results published in the supplement of paper PMC8728848.
# Many of the other results were omitted from the sample, so the strongest signals are more common in it than they were.
# B1: ArathEULS3 (Arabidopsis thaliana), Q945P1 (protein)
# chain: MEHHHQHHRHHQRDDGEDDRQSFGVPPPHVDAPPQPHGLYQSQPHFDPYAPTPQAPAPYRSETQFEPHAPPPYRSEPYFETPAPPPSFGHVSHVGHQSPNESYPPEHHRYGGYQQPSNSLLESHGDHSGVTHVAHHSSNQPQSSSGVYHKPDENRLPDNLAGLAGRATVKVYSKAEPNYNLTIRDGKVILAPADPSDEAQHWYKDEKYSTKVKDADGHPCFALVNKATGEAMKHSVGATHPVHLIRYVPDKLDESVLWTESKDFGDGYRTIRMVNNTRLNVDAYHGDSKSGGVRDGTTIVLWDWNKGDNQLWKIFPFILEQKLISEEDLNSAVDHHHHHH
# Tests used:
# Experiment in all cases: glycan array binding signal (z-score within array); higher = stronger binding
# Settings in all cases: glycan notation: IUPAC condensed, linker removed
# [1] = target: GlcNAc(a1-4)Gal(b1-4)GlcNAc(b1-3)Gal(b1-4)Glc
# Procedure, shortened: (§1)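 Glycan array data were curated from 3228 arrays in the Consortium for Functional Glycomics database and kept only where the protein sequence was available. Glycan names were converted to IUPAC-condensed notation, and columns mapping to the same glycan were averaged. The binding signal is a within-array Z-score, averaged across arrays of the same protein sequence at different concentrations or buffers and across linkers. Negative Z-scores can be read as non-binding.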
# [2] = target: GlcNAc(a1-4)Gal(b1-4)GlcNAc(b1-3)Gal(b1-4)GlcNAc(b1-3)Gal(b1-4)GlcNAc
# Procedure, shortened: as §1
# [3] = target: GlcNAc(a1-4)Gal(b1-4)GlcNAc(b1-3)Gal(b1-4)[Fuc(a1-3)]GlcNAc(b1-3)Gal(b1-4)[Fuc(a1-3)]GlcNAc
# Procedure, shortened: as §1
# GlcNAc(b1-3)Man = target: GlcNAc(b1-3)Man
# Procedure, shortened: as §1
# [4] = target: GlcNAc(b1-3)[GlcNAc(b1-6)]GalNAc
# Procedure, shortened: as §1
# [5] = target: Man(a1-2)Man(a1-3)[Man(a1-2)Man(a1-6)]Man(a1-6)[Man(a1-2)Man(a1-2)Man(a1-3)]Man(b1-4)GlcNAc(b1-4)GlcNAc
# Procedure, shortened: as §1
# Man(a1-3)[Man(a1-6)]Man = target: Man(a1-3)[Man(a1-6)]Man
# Procedure, shortened: as §1
# [6] = target: Man(a1-3)[Man(a1-6)]Man(a1-6)[Man(a1-3)]Man
# Procedure, shortened: as §1
# [7] = target: Neu5Ac(a2-3)Gal(b1-3)[Fuc(a1-4)]GlcNAc
# Procedure, shortened: as §1
# [8] = target: Neu5Ac(a2-3)Gal(b1-3)[Fuc(a1-4)]GlcNAc(b1-3)Gal(b1-3)[Fuc(a1-4)]GlcNAc
# Procedure, shortened: as §1
# [9] = target: Neu5Ac(a2-3)Gal(b1-4)GlcNAc(b1-2)[Neu5Ac(a2-3)Gal(b1-4)GlcNAc(b1-6)]Man(a1-6)[Neu5Ac(a2-3)Gal(b1-4)GlcNAc(b1-2)Man(a1-3)]Man(b1-4)GlcNAc(b1-4)GlcNAc
# Procedure, shortened: as §1
# [10] = target: Neu5Ac(a2-3)Gal(b1-4)GlcNAc(b1-3)Gal(b1-4)[Fuc(a1-3)]GlcNAc
# Procedure, shortened: as §1
# [11] = target: Neu5Ac(a2-3)Gal(b1-4)GlcNAc(b1-3)GalNAc
# Procedure, shortened: as §1
# [12] = target: Neu5Ac(a2-3)Gal(b1-4)GlcNAc(b1-6)GalNAc
# Procedure, shortened: as §1
# [13] = target: Neu5Ac(a2-3)Gal(b1-4)GlcNAc6S
# Procedure, shortened: as §1
# [14] = target: Neu5Ac(a2-3)Gal(b1-4)[Fuc(a1-3)]GlcNAc
# Procedure, shortened: as §1
# [15] = target: Neu5Ac(a2-3)Gal(b1-4)[Fuc(a1-3)]GlcNAc(b1-3)GalNAc
# Procedure, shortened: as §1
# [16] = target: Neu5Ac(a2-6)Gal(b1-4)GlcNAc
# Procedure, shortened: as §1
# [17] = target: Neu5Ac(a2-6)Gal(b1-4)GlcNAc(b1-3)Gal(b1-3)GlcNAc
# Procedure, shortened: as §1
# [18] = target: Neu5Ac(a2-6)Gal(b1-4)GlcNAc(b1-6)[Gal(b1-3)GlcNAc(b1-3)]Gal(b1-4)Glc
# Procedure, shortened: as §1
# [19] = target: Neu5Ac(a2-6)GalNAc(b1-4)GlcNAc
# Procedure, shortened: as §1
# [20] = target: Neu5Ac9Ac(a2-3)Gal(b1-4)GlcNAc
# Procedure, shortened: as §1
binder,measurement,setting,value
B1,glycan array binding signal (z-score),[1],-0.112
same,glycan array binding signal (z-score),[2],-0.273
same,glycan array binding signal (z-score),[3],3.11
same,glycan array binding signal (z-score),GlcNAc(b1-3)Man,-0.164
same,glycan array binding signal (z-score),[4],-0.203
same,glycan array binding signal (z-score),[5],-0.229
same,glycan array binding signal (z-score),Man(a1-3)[Man(a1-6)]Man,-0.26
same,glycan array binding signal (z-score),[6],-0.266
same,glycan array binding signal (z-score),[7],-0.211
same,glycan array binding signal (z-score),[8],-0.244
same,glycan array binding signal (z-score),[9],1.98
same,glycan array binding signal (z-score),[10],-0.229
same,glycan array binding signal (z-score),[11],-0.326
same,glycan array binding signal (z-score),[12],-0.302
same,glycan array binding signal (z-score),[13],-0.173
same,glycan array binding signal (z-score),[14],1.79
same,glycan array binding signal (z-score),[15],2
same,glycan array binding signal (z-score),[16],0.011
same,glycan array binding signal (z-score),[17],-0.157
same,glycan array binding signal (z-score),[18],-0.239
same,glycan array binding signal (z-score),[19],-0.302
same,glycan array binding signal (z-score),[20],-0.232
